Experimental data as given in PubChem BioAssay (Tox21).
“And” between values parts separate entries of the source, which are not always exact repeats. Equal entries are not always repeated. Records with an inconclusive call do not appear. A number with no mark means an inactive call. The source made the active and inactive calls. Calls come from the whole dose curve; as a rule, active = well fitted activation curve with a large enough effect in the repeat runs; inconclusive = weak or mixed curves; inactive = flat fitted curve, though single readings scatter.

Experiment: A CellTox Green Cytotoxicity Assay to monitor cytotoxicity in HEK293 cells - 24 hour (AID 1224875); note: nearly all actives have a fitted effect of over 45% in size
Settings: CellTox Green fluorescence; series mostly up to 76.8 µM; activity change: at the top concentration
From the text: National Center for Advancing Translational Sciences [NCATS]
NIH Chemical Genomics Center [NCGC]
U.S. Environmental Protection Agency [EPA]
National Institutes of Environmental Health Sciences [NIEHS]
National Toxicology Program [NTP]
Cell-based models are critical for drug discovery. Determining the natural cytotoxic effects resulting from test compounds is an essential research activity. A CellTox Green Cytotoxicity Assay to monitor cytotoxicity in real time of continues cell culture during 40 hours of the compound treatment was used to screen Tox21 10K library compounds in Hek293 cells. CellTox Green Cytotoxicity Assay is a nonlytic, homogeneous, biofluorescent method to measure cytotoxicity in cell culture after experimental manipulation. The assay system uses a proprietary asymmetric cyanine dye that is excluded from viable cells but preferentially stains the dead cell's DNA. […] Viable cells produce no appreciable increases in fluorescence. Therefore, the fluorescence signal produced by the binding interaction with dead cell DNA is proportional to cytotoxicity.
The mixture of Hek293 cell suspension and reagents were dispensed at 600cells/6 ul/well in 1536-well tissue culture treated black solid bottom plates using a Multidrop dispenser. After the assay plates were incubated at a 37 C/5% CO2 incubator for 5 hours, 23 nL of compounds dissolved in DMSO, positive and negative controls was transferred to the assay plate by a pintool work station. The plates were incubated at 37 C for 40 hours. The fluorescence intensity were measured at 0h, 8h, 16h, 24h, 32h and 40h time points using ViewLux plate reader during compound treatment.
% is set by controls: 0 for no effect and ±100 for the full control effect; potency is the fitted concentration of half-maximal effect.

| Compound | activity change | Potency |
| --- | --- | --- |
| CCOP(=O)(OCC)Oc1cc(C)nc(C(C)C)n1 | -7.11% |  |
| O=C1C(Cl)=C(Cl)C(=O)C(Cl)=C1Cl |  | 21.8 µM (active) and 24.5 µM (active) |
| CN1C(=O)[C@@H](NC(=O)c2cc3ccccc3[nH]2)N=C(c2ccccc2)c2ccccc21 | -7.35% [at 35.3 µM, active compounds read high] |  |
| O=c1[nH]c(Cl)c(Cl)cc1Cl | 7.77% |  |
| NC(=O)C(Cl)Cl | 2.78% |  |
| CN1[C@@H]2CC[C@H]1CC(O)C2 (stereo not given in full) | 13.4% |  |
| O=[N+]([O-])[O-].[Tl+] | -2.01% |  |
| CCCCC(CC)COC(=O)c1ccccc1C(=O)OCC(CC)CCCC (stereo not given) | -5.45% |  |
| CC(Cl)CCl (stereo not given) | -1.05% |  |
| C=CC(=C)C | 20.3% |  |
| CSSC | -13.1% |  |
| CC(=O)O.CC(=O)O.CC(=O)O.CC(=O)O.CC(=O)O.CC(=O)O.CC(=O)O.O.O.[Cr].[Cr].[Cr] | -3.83% |  |
| Brc1ccc(Oc2ccc(Br)cc2Br)c(Br)c1 | 4.96% |  |
| O=C(Cl)c1ccccc1F | -1.92% |  |
| C=CC(=O)[O][Sn]([CH2]CCC)([CH2]CCC)[CH2]CCC |  | 7.76 µM (active) |
| COP(=O)(OC)Oc1ccc([N+](=O)[O-])cc1 | -0.28% |  |
| C[C@@H]1CC2=CC(=O)CC[C@@H]2[C@H]2CC[C@@]3(C)[C@@H](CC[C@]3(C)O)[C@@H]21 | 0.0376% [at 35.3 µM, active compounds read high] |  |
| C#CCC1=C(C)C(OC(=O)C2C(C=C(C)C)C2(C)C)CC1=O (stereo not given) | 1.14% |  |
| O=C1C2(Cl)C3(Cl)C4(Cl)C(Cl)(Cl)C5(Cl)C3(Cl)C1(Cl)C5(Cl)C24Cl (stereo not given) |  | 38.3 µM (active) and 52.6 µM (active) |
| CCOC(=O)CCN(SN(C)C(=O)Oc1cccc2c1OC(C)(C)C2)C(C)C | -0.11% |  |

| Compound | activity change | Potency |
| --- | --- | --- |
| CCNc1nc(NC(C)C(C)C)nc(SC)n1 (stereo not given) | -10.1% |  |
| S=C=Nc1ccccc1 | -0.551% |  |
| Cc1ccc([N+](=O)[O-])[c]2c1[O][Hg]2 |  | 1.51 µM (active) |
| CCCCCON=O | -5.86% |  |
| Cc1nn(-c2cc(NS(C)(=O)=O)c(Cl)cc2Cl)c(=O)n1C(F)F | -3.25% |  |
| CC(C)=CC1C(C(=O)OC(C#N)c2cccc(Oc3ccccc3)c2)C1(C)C (stereo not given) | 2.81% |  |
| [Cl-].[Cl-].[Cl-].[Yb+3] | -20.6% |  |
| Cc1c([N+](=O)[O-])cc2c(c1[N+](=O)[O-])C(C)(C)CC2(C)C | 28.1% |  |
| COc1cnc(OC)n2nc(NS(=O)(=O)c3c(OCC(F)F)cccc3C(F)(F)F)nc12 | -6.43% |  |
| CCCCCCC[CH2][Sn]([Cl])([Cl])[CH2]CCCCCCC | -10.3% |  |
| CC[N+]1(CC)CCC(OC(=O)C(O)(c2ccccc2)c2ccccc2)C1 (stereo not given) | -8.17% [at 35.3 µM, active compounds read high] |  |
| Clc1ccc(C2(Cn3cncn3)OCCO2)c(Cl)c1 | -0.356% |  |
| CC(C)C(Nc1ccc(C(F)(F)F)cc1Cl)C(=O)OC(C#N)c1cccc(Oc2ccccc2)c1 (stereo not given) | -1.23% |  |
| ClSC(Cl)(Cl)Cl | 1.1% |  |
| Nc1cc(Cl)ccc1Cl | 2.63% |  |
| Fc1ccc(C(OCCN2CCN(CCCc3ccccc3)CC2)c2ccc(F)cc2)cc1 |  | 23.9 µM (active) |
| N#Cc1c[nH]cc1-c1cccc2c1OC(F)(F)O2 | 7.52% |  |
| CCNS(=O)(=O)C(F)(F)C(F)(F)C(F)(F)C(F)(F)C(F)(F)C(F)(F)C(F)(F)C(F)(F)F | -2.07% |  |
| O=[N+]([O-])c1ccc(Cl)c(Cl)c1Cl |  | 24.2 µM (active) |
| Cc1cnc2c(C(=O)O)c(Cl)ccc2c1 | -5.46% |  |
